The OligoGym collection

Target: TBX10
Experiment: pooled miR-30 sensor sort-seq; sequence = guide strand
Settings: shRNA
Further: reference of the scale not given here.

| Sequence | sensor-assay potency score (higher = more potent) |
| --- | --- |
| TTCTGATAGGCTGTCACTGCTG | -0.605 |
| TTGCTGGCGATTTTCAGCTGGG | -0.663 |
| TATCTCTTGTCGTCCAGGGGGA | -0.47 |
| TCACTCTGGACACACGTGGGTT | -1.06 |
| TTCATCTCCAGCTGAACTGTCA | -0.543 |
| TAGCGCTCACTGTCCTTGCGTG | -0.517 |
| ATACCTGTATCTCTTGTCGTCC | -0.36 |
| TCCAGCTGAACTGTCACTCTGG | -0.454 |
| TATGGTGCTGGTCGGGTCCTTG | -1.11 |
| TTGGTGACGATCATCTCAGTGC | -0.282 |
| TTGTTGGGGTCTTTCTCCCTGT | -0.814 |
| TGGAGGTGGAAGCTGAAGCTTT | -1.2 |

Target: TBX15
Experiment: as above
Settings: shRNA

| Sequence | sensor-assay potency score (higher = more potent) |
| --- | --- |
| TGTCTTTCCACTCTCATCCATT | -1.03 |
| TTGTACACAGACAAATTCTTGG | -0.17 |
| TTAGATTACACAGCTGGCTTTC | -0.575 |
| TTCAGTTCCAATATCATGGAAC | -0.282 |
| TTAATCTGGTAATCTGCTGATT | -0.87 |
| TTGCTATGTAGTACTGCTGATG | -1.07 |
| TAGGCTTCCATCTTGCTGTTGC | 0.42 |
| TACACAGACAAATTCTTGGTGA | 0.47 |
| TTGATCATCCAACTCATTGTTG | -0.489 |
| TTTTAATCTGGTAATCTGCTGA | 0.443 |
| TTTCGGTCAATTTTTAATCTGG | -0.172 |
